Screens from PubChem.
Most compounds without a hit are left out; they make up all but 1.6% or so of the library.
S1P3 antag: antagonists of human S1P3 receptor. inhibition, % at 4.98 µM. CHO S1P3 NFAT-BLA reporter, FRET fluorescence, antagonist mode. Q99500. 170,000 compounds, 0.27% hits. AID 485;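 active means inhibition above the plate cutoff, the mean inhibition of test wells on that plate plus 3 SD, cut at about 28% in these data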;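 further: cells challenged with S1P at its EC80 of 0.8 µM; blue over green emission ratio from cleaved BLA substrate after 4 h stimulation; 0% = S1P-stimulated wells and 100% = unstimulated DMSO-only wells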
DTT redox prof: compounds producing H2O2 with reducing agent – biochemical, NIH compound library profiling, artefact control for MLSCN library redox annotation, primary screen. DTT-dependent redox cycling H2O2, phenol red/HRP absorbance; 100% = 100 µM peroxide control, 0% = buffer. activation, % at 10 µM. 200,000 compounds, 0.03% hits. AID 878;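 active means activation of at least 50% relative to the plate's high and low controls in the primary single-dose screen; inactive means activation below 50%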;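 further: compound incubated with DTT at 0.8 mM final as the reducing agent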
S1P4 agonist: agonists of human S1P4 receptor; 220,000 compounds, 0.35% hits; O95977; AID 1509; activation, % at 4.98 µM; S1P4-expressing cell line, agonist reporter assay; in the data active means activation above about 11%;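 further: 0% = DMSO vehicle and 100% = reference agonist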
Target sequence (O95977 whole entry, looked up): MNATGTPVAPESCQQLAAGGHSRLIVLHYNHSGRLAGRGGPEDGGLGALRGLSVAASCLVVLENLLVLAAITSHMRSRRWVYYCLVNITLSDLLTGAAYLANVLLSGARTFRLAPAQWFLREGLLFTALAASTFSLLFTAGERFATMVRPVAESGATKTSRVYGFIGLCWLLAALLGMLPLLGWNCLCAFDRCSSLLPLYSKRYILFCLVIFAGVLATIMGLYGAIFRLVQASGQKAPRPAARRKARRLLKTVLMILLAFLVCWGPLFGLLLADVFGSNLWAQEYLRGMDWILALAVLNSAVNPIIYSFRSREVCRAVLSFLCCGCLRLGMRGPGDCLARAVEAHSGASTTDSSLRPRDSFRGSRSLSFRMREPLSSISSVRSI
S1P4 antagonist: human S1P4 receptor antagonism; O95977; S1P4-expressing cells, antagonist mode, reporter read-out; inhibition, % at 4.98 µM; 220,000 compounds, 0.26% hits; AID 1510; in the data active means inhibition above about 29%;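 further: 0% = wells stimulated with agonist and 100% = vehicle wells without agonist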
Arbovirus anti: arbovirus infection inhibition | 200,000 compounds, 0.37% hits | inhibition, % at 10 µM | arbovirus infection cell-based antiviral screen; in the data active means inhibition above about 30%
p97 ATPase inh: blocks human p97 ATPase activity. recombinant p97 ATPase, Kinase-Glo ATP luminescence, 3 h. 220,000 compounds, 0.42% hits. P55072. inhibition, % at 8 µM; in the data active means inhibition above about 15%;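 further: 0% = DMSO vehicle and 100% = wells lacking enzyme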
p97 confirm: confirmation of human p97 ATPase inhibitors; shares compounds with p97 ATPase inh; recombinant p97 ATPase, Kinase-Glo ATP luminescence; inhibition, % at 8 µM; 760 compounds, 44% hits;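 active means percent inhibition of p97 ATPase above a set limit, the primary screen's mean plus 3 SD, cut at about 15% in these data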;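 further: 0% = DMSO wells and 100% = wells lacking p97 protein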
The depositor's hits bear a star; x = not tested or not shown.

SMILES | S1P3 antag | DTT redox prof | S1P4 agonist | S1P4 antagonist | Arbovirus anti | p97 ATPase inh | p97 confirm
CC1=NN(c2ccc(C)cc2C)C(=O)C1C(c1cccc(O)c1)C1C(=O)N(c2ccc(C)cc2C)N=C1C (stereo unspecified) | -13 | 1 | -2 | 1 | 3 | 23* | 6
O=C(/C=C/c1ccccc1)C1=C(O)C(=O)N(CCO)C1c1ccccc1[N+](=O)[O-] (stereo unspecified) | 0 | 0 | -1 | -19 | -3 | 9 | x
Cc1ccc(S(=O)(=O)c2c(N)n(-c3ccccc3)c3nc4ccccc4nc23)cc1 | 14 | 0 | 3 | -13 | -19 | 1 | x
Cc1csc(NC(=O)CSCC(=O)O)c1-c1nc2ccccc2s1 | 2 | x | 1 | -18 | x | 16* | 19*
CN1CCCN(S(=O)(=O)c2cccc(Cl)c2Cl)CC1 | -14 | -2 | 1 | 4 | 0 | 5 | x
Cc1ccc(C(=O)NC(=C(Cl)Cl)S(=O)(=O)c2ccc(Cl)cc2)cc1 | -3 | 1 | 2 | -18 | -33 | 17* | 23*
CN1CN(C)c2cccc3cccc1c23 | x | 1 | 1 | -14 | -5 | 29* | 5
Cc1ccc(NC(=S)Nc2cccc3cnccc23)cc1C | -11 | 0 | -1 | 7 | 23 | 24* | 3
O=C1CSC(c2ccccc2)N1c1nnc(C23CC4CC(CC(C4)C2)C3)s1 (stereo unspecified) | x | -1 | -1 | -15 | -4 | 3 | x
C/C(=N\NC(=O)c1ccc(NS(=O)(=O)c2cccs2)cc1)c1ccc(O)cc1O | 0 | x | -2 | 6 | x | 20* | 20*
CC1=Nc2ccccc2/C1=C/c1c(N)n2c(S(=O)(=O)C(C)C)nsc2nc1=O | -20 | 0 | 1 | -13 | 39* | 22* | 36*
O=C(O)c1cccc(N/N=C/c2ccc(F)c(F)c2)c1 | -11 | 1 | -1 | -25 | 2 | 0 | x
CN1CCN(C(=O)CN(c2cc(C(F)(F)F)ccc2Cl)S(C)(=O)=O)CC1 | x | 0 | 0 | -10 | -3 | 1 | x
COc1ccc(/C=C2/C(=O)N(Cc3ccccc3)N=C2C)cc1 | -6 | 0 | 0 | -12 | -11 | 33* | 5
CCOC(=O)c1sc(NC(=O)c2c(C)nn(Cc3ccccc3)c2C)cc1C | 13 | -3 | 1 | -3 | -21 | 20* | 6
CN1CCN(S(=O)(=O)c2ccc(NC(=S)NC(=O)c3ccccc3)cc2)CC1 | x | 0 | 1 | -2 | 5 | 1 | x
N#C/C(=C/c1ccco1)C(N)=S | -13 | x | -2 | 5 | x | 27* | 10
O=C(Nc1cccc(F)c1)c1c(O)c2cccc3c2n(c1=O)CCC3 | 6 | 6 | 0 | -1 | 2 | 18* | 8
CCOC(=O)c1[nH]c2ccc(Br)cc2c1NC(=O)CCN1CCCCC1 | -2 | -1 | 0 | -1 | -12 | 22* | 4
Cc1cc(NC(=O)c2ccccc2F)on1 | 12 | 0 | 2 | -3 | -1 | 1 | x
CC(C)(C)c1cc(C(=O)NN)n(Cc2ccc(F)cc2)n1 | 5 | x | -2 | -1 | x | -6 | x
COc1cc(CNc2ccc(O)cc2)cc(Br)c1OCc1ccccc1F | 1 | 0 | 0 | 3 | -6 | 15* | 5
Cc1cn2c(N)c(/C=C3\C=Nc4ccccc43)c(=O)nc2s1 | 0 | x | 4 | 5 | x | 12 | x
O=C(O)c1cccc(CN2C(=O)SC(Nc3cccc4ccccc34)C2=O)c1 (stereo unspecified) | -18 | -9 | -1 | -1 | -5 | 17* | 13
Nc1c(C(=O)Nc2ccccc2)sc2nc(-c3ccco3)ccc12 | 49 | 0 | 1 | -19 | 0 | 19* | 18*
SMILES | S1P3 antag | DTT redox prof | S1P4 agonist | S1P4 antagonist | Arbovirus anti | p97 ATPase inh | p97 confirm
O=C(NC1(O)C(=O)c2ccccc2C1=O)c1ccc(C(F)(F)F)cc1 | -8 | x | 0 | 0 | x | 27* | 28*
Cc1ccc(NC(=O)c2ccc(C(C)(C)C)cc2)cc1-n1cnnn1 | -8 | 0 | 2 | -6 | -6 | 1 | x
Nc1c(-c2ccccc2)c(CSc2nc3ccccc3[nH]2)nn1-c1ccc(Cl)cc1 | 7 | 0 | 1 | -6 | 3 | 1 | x
COc1cc2[nH]c(Cl)c([N+](=O)[O-])c2cc1OC | -15 | x | -1 | 20 | x | 17* | 6
CCCCn1[nH]c(-c2ccccc2)cc1=O | 16 | -1 | 0 | -1 | -3 | 21* | 6
C=CC[n+]1c(-c2ccc(C)cc2)csc1Nc1ccc(NC(C)=O)cc1 | 19 | -1 | 2 | -22 | -18 | -3 | x
COc1cccc(/C=N/NC(=O)Cn2cnc3c2c(=O)n(C)c(=O)n3C)c1 | 9 | x | 1 | 10 | x | 4 | x
Cc1ccc(N2CCN(/N=C/c3sccc3C)CC2)cc1 | x | 1 | -1 | 4 | 0 | 1 | x
CC1=NN(Cc2ccccc2)C(=O)C1C(c1ccc(Cl)cc1)C(C#N)C#N (stereo unspecified) | -6 | 0 | -2 | -8 | -5 | 18* | 9
CCCCc1ccc(S(=O)(=O)N2CCN(C(=O)c3ccco3)CC2)cc1 | -7 | 0 | 2 | -13 | 19 | -2 | x
Cc1[nH]c2ccccc2c1/C=N/NC(=O)c1cc(-c2cccs2)[nH]n1 | 6 | 0 | -1 | -9 | 4 | 16* | 32*
CC(=O)Nc1cccc(-c2cn3ccc(C)cc3n2)c1 | -4 | 1 | 1 | -15 | -6 | 17* | 21*
COc1ccc(/C(N)=C/C(=O)C(C)(C)C)cc1 | 7 | 2 | 0 | 18 | 8 | 34* | -2
Cc1cccc(Nc2cc(C)c3c(O)cccc3n2)c1C | -3 | 2 | -1 | 7 | -35 | 23* | 16*
CC(C)NCC(O)COc1ccc2c(c1)CCC2 (stereo unspecified) | -6 | 0 | 0 | -2 | -7 | 1 | x
O=C(NC(=C(Cl)Cl)S(=O)(=O)c1ccc(Cl)cc1)c1ccccc1 | -6 | x | 0 | 5 | x | 25* | 27*
CC1=NN(c2ccc(C)c(C)c2)C(=O)/C1=C/c1ccc2c(c1)n(C)c(=O)n2C | -6 | 1 | 1 | 3 | -5 | 25* | -1
CC(C)(C)c1ccc(-n2nc(C(N)=O)c(O)cc2=O)cc1 | -2 | -2 | -1 | -25 | 0 | -4 | x
Cc1ccc(NC(=O)COc2ncnc3cc([N+](=O)[O-])ccc23)cc1S(=O)(=O)N1CCOCC1 | -14 | x | 0 | 19 | x | -4 | x
C/C(=N/O)c1cc(C(C)(C)C)c(O)c(C(C)(C)C)c1 | x | 0 | -5 | -9 | 14 | 0 | x
O=c1[nH]c(=O)n(C2CCCO2)cc1F (stereo unspecified) | -8 | -1 | -1 | -19 | 3 | 20* | 8
O=C(OCC(=O)c1c[nH]c2ccccc12)c1ccco1 | 16 | 2 | 0 | -16 | -2 | 5 | x
CCOC(=O)c1c(C)[nH]c(C(=O)C(C)OC(=O)c2oc3ccccc3c2COC)c1C (stereo unspecified) | x | 0 | 0 | -4 | 2 | 0 | x
COc1cc(/C=C2\COC/C(=C\c3ccc(O)c(OC)c3)C2=O)ccc1O | 3 | x | -1 | -7 | x | 15* | 14
